According to PubChem BioAssay (Tox21):
“And” between values parts separate entries of the source, which are not always exact repeats. Identical values can stand only once. A number with no mark means an inactive call. Results filed as inconclusive are left out. Where a call stands in place of a potency, no number is given. The source made the active and inactive calls. Unless noted, calls follow the shape of the dose curve; as a rule, active = well fitted curve in the direction sought with a large enough effect in the repeat runs; inconclusive = weak or mixed curves; inactive = no such curve, though single readings can be large; an effect the other way counts as inactive or inconclusive.

Experiments:
[1] = qHTS assay for small molecule agonists of the p53 signaling pathway (AID 651631; calls by dose curve; also: nearly all actives have a fitted effect of over 15% in size; also: potency is read from the fitted curve at half-maximal effect)
Summary of the method: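 We treat p53RE-bla HCT-116 cells with compounds for 16 h at 37 °C, add LiveBLAzer B/G FRET substrate for 2 h at room temperature, and measure fluorescence intensity.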

[2] = qHTS assay for small molecules that induce genotoxicity in human embryonic kidney cells expressing luciferase-tagged ATAD5 (AID 651632); also: nearly all actives have a fitted effect of over 15% in size
Summary of the method: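 A rise in luciferase signal from ATAD5-tagged HEK293T cells marks genetic stress. Cells were exposed to compounds for 16 hr at 37C, 5% CO2, then luciferase was quantified after a 30 min room-temperature incubation with Amplite.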

[3] = qHTS assay for small molecule agonists of the p53 signaling pathway - cell viability (AID 651633; calls by dose curve; also: nearly all actives have a fitted effect of over 30% in size; also: potency is read from the fitted curve at half-maximal effect)
Summary of the method: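 p53RE-bla cells, seeded at 4,000 per well and rested 5 h at 37 C/5% CO2, received compounds in DMSO for 16 h at 37 C. CellTiter-Glo was then added, and luminescence was read after 30 min at room temperature to gauge cytotoxicity.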

[4] = qHTS assay for small molecules that induce genotoxicity in human embryonic kidney cells expressing luciferase-tagged ATAD5 - cell viability (AID 651634; calls by dose curve; also: nearly all actives have a fitted effect of over 25% in size)
Summary of the method: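 Cytotoxicity counter-readout: after 15.5 hr compound treatment at 37C, live-cell protease activity in ATAD5-luciferase HEK293T cells measured by CellTiter-Fluor fluorescence, 30 min development at 37C.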

[5] = qHTS assay for small molecule disruptors of the mitochondrial membrane potential - cell viability (AID 720634; calls by dose curve; also: nearly all actives have a fitted effect of over 20% in size; also: potency is read from the fitted curve at half-maximal effect)
Summary of the method: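 Cytotoxicity was quantified from ATP content by CellTiter-Glo luminescence in the same wells as the MMP dye read-out. HepG2 (2,000 cells/well) were plated overnight and exposed to compounds for 1 hr at 37 C.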

[6] = qHTS assay for small molecule disruptors of the mitochondrial membrane potential (AID 720635); also: potency is read from the fitted curve at half-maximal effect
Summary of the method: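 HepG2 cells (2,000/well) attached overnight at 37C, then took compound for 1 hr at 37C, 5% CO2. Mito-MPS dye was added for 30 min; fluorescence was read at 490/535 nm (monomers) and 540/590 nm (aggregates).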

[7] = qHTS assay to test for compound auto fluorescence at 590 nm (red) in HepG2 cells (AID 720674)
Summary of the method: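 Intrinsic compound fluorescence in the red window (Ex/Em 540/590 nm) is measured in attached HepG2 cells exposed for 1 hr, DMSO vehicle as baseline, benchmarked to Rose Bengal sodium.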

[8] = qHTS assay to test for compound auto fluorescence at 535 nm (green) in HepG2 cells (AID 720675)
[9] = qHTS assay to test for compound auto fluorescence at 460 nm (blue) in HEK293 cells (AID 720678)
Summary of the method: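 HEK293 cells (2,000/well, medium with 10% dialyzed FBS) attached 4-5 hr, then exposed to compound overnight at 37C, 5% CO2. Blue fluorescence read at 405/460 nm, with triamterene as reference fluorophore.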

[10] = qHTS assay to test for compound auto fluorescence at 590 nm (red) in HEK293 cells (AID 720679)
Summary of the method: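 HEK293 cells (2,000/well, 10% dialyzed FBS) attached 4-5 hr, then dosed with compound or DMSO and incubated overnight at 37C, 5% CO2. Red fluorescence read at 540/590 nm, Rose Bengal sodium as reference fluorophore.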

[11] = qHTS assay to test for compound auto fluorescence at 535 nm (green) in HEK293 cells (AID 720680)
[12] = qHTS assay to test for compound auto fluorescence at 460 nm (blue) in HEK293 cell free culture (AID 720681)
Summary of the method: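 Test compounds were pinned into cell-free culture medium (DMEM with 10% FBS) and fluorescence was read directly at Ex/Em 405/460 nm. Signals were expressed as fluorescence equivalents of triamterene, with DMSO vehicle as control.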

[13] = qHTS assay to test for compound auto fluorescence at 535 nm (green) in HEK293 cell free culture (AID 720682)
Summary of the method: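 Green-channel intensity (Ex/Em 485/535 nm) was recorded from compound-treated wells containing only DMEM with 10% FBS. Fluorescein provided the equivalency standard.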

[14] = qHTS assay to test for compound auto fluorescence at 590 nm (red) in HEK293 cell free culture (AID 720683)
Summary of the method: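 Tox21 10K library compounds were pinned into cell-free DMEM with 10% FBS and fluorescence was read at excitation 540 nm. Activity is expressed as Rose Bengal sodium equivalency.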

[15] = qHTS assay to test for compound auto fluorescence at 590 nm (red) in HepG2 cell free culture (AID 720684)
Summary of the method: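 Readout: intrinsic compound fluorescence at 590 nm emission after 540 nm excitation, scaled to Rose Bengal sodium. Matrix was cell-free MEM with 10% FBS; DMSO vehicle wells served as control.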

[16] = qHTS assay to test for compound auto fluorescence at 460 nm (blue) in HepG2 cell free culture (AID 720685)
Summary of the method: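 Cell-free plates of MEM plus 10% FBS received 23 nL compound or DMSO vehicle; blue-channel (405/460 nm) intensity scored against triamterene as reference fluorophore.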

[17] = qHTS assay to test for compound auto fluorescence at 535 nm (green) in HepG2 cell free culture (AID 720686)
[18] = qHTS assay to test for compound auto fluorescence at 460 nm (blue) in HepG2 cells (AID 720687)
Summary of the method: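 Cells (2,000/well in MEM with 10% FBS) attached overnight at 37 C, then were exposed to compound or DMSO for 1 hr at 37 C, 5% CO2. Fluorescence read at Ex/Em 405/460 nm, expressed as triamterene-equivalent signal.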

[19] = biological target: Glucocorticoid receptor (Homo sapiens) (UniProt P04150); experiment: qHTS assay to identify small molecule agonists of the glucocorticoid receptor (GR) signaling pathway (AID 720691; active = well fitted activation curve with a large enough effect in the signal ratio in the repeat runs, not every such curve was filed as active; the % refers to the signal ratio); details: GR-bla HeLa, beta-lactamase reporter ratio, 18 h; activation: at 62.4 µM (top of the series)
Chain of Glucocorticoid receptor (Homo sapiens) (P04150 whole entry, looked up): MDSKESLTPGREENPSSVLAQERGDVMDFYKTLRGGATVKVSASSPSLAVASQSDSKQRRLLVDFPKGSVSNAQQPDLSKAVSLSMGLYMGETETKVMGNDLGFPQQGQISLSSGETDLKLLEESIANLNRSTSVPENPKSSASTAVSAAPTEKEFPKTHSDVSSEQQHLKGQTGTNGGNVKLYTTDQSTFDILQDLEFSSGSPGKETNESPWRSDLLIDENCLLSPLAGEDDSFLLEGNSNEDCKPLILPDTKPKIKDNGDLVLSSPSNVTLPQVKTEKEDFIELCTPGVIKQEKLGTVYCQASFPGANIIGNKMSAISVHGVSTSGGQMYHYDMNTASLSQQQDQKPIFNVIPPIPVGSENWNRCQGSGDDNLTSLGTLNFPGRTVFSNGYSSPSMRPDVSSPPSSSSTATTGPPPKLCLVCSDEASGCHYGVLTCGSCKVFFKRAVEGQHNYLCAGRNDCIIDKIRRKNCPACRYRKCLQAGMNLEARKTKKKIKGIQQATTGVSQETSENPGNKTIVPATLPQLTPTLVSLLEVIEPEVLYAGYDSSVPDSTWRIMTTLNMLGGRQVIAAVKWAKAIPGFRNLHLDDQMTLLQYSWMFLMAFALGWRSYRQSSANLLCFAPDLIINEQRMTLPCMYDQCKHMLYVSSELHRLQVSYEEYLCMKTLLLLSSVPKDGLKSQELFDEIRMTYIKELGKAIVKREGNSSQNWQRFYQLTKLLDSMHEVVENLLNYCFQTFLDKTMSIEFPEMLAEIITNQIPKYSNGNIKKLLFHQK
Summary of the method: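 Agonist-mode qHTS in HeLa cells stably expressing a glucocorticoid-response-element beta-lactamase reporter. Fluorescence intensity read with FRET substrate (2 h, room temperature) after 18 h compound treatment at 37 C.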

[20] = biological target: Glucocorticoid receptor (Homo sapiens) (UniProt P04150); experiment: qHTS assay to identify small molecule antagonists of the glucocorticoid receptor (GR) signaling pathway (AID 720692; active = well fitted inhibition curve with a large enough effect in the signal ratio in the repeat runs, not every such curve was filed as active; the % refers to the signal ratio)
Summary of the method: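 Inhibition of dexamethasone-driven (5 nM final) beta-lactamase expression was measured in GRE-reporter HeLa cells over 18 h at 37C. Fluorescence was read after 2 h with the B/G FRET substrate at room temperature.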

| Compound | Potency [1] | Potency [2] | Potency [3] | Potency [4] | Potency [5] | Potency [6] | outcome [7] | Potency [8] | Potency [9] | outcome [10] | outcome [11] | Potency [12] | outcome [13] | outcome [14] | outcome [15] | Potency [16] | Potency [17] | Potency [18] | Potency [19] | Potency [20] |
| --- | --- | --- | --- | --- | --- | --- | --- | --- | --- | --- | --- | --- | --- | --- | --- | --- | --- | --- | --- | --- |
| O=NN(CCO)CCO | inactive | inactive | inactive | inactive | inactive | inactive | inactive | inactive | inactive | inactive | inactive | inactive | inactive | inactive | inactive | inactive | inactive | inactive | inactive | inactive |
| C=CC(=C)C | inactive | inactive | inactive | inactive | inactive | – | inactive | inactive | inactive | – | inactive | inactive | inactive | inactive | inactive | inactive | – | inactive | – | – |
| N#CCCl | inactive | inactive | inactive | inactive | inactive | inactive | inactive | inactive | inactive | inactive | inactive | inactive | inactive | inactive | inactive | inactive | inactive | inactive | – | – |
| CCC1COC(Cn2cncn2)(c2ccc(Cl)cc2Cl)O1 (stereo not drawn) | inactive | inactive | inactive | inactive | inactive | – | inactive | inactive | inactive | inactive | – | inactive | inactive | inactive | inactive | inactive | inactive | inactive | inactive | inactive |
| CC(C)=CCN1CC[C@@]2(C)c3cc(O)ccc3C[C@@H]1[C@@H]2C | inactive | inactive | inactive | inactive | inactive | inactive | inactive | inactive | inactive | inactive | – | inactive | – | inactive | inactive | inactive | inactive | inactive | – | – |
| NC(=O)C(Cl)Cl | inactive | inactive | inactive | inactive | inactive | inactive | inactive | inactive | inactive | – | inactive | inactive | inactive | inactive | inactive | inactive | inactive | inactive | inactive | inactive |
| O=[N+]([O-])c1ccccc1-c1ccccc1 | inactive | inactive | inactive | inactive | inactive | inactive | inactive | inactive | inactive | – | inactive | inactive | inactive | inactive | inactive | inactive | – | inactive | – | – |
| O=C(Cl)c1ccccc1F | inactive | inactive | inactive | inactive | inactive | inactive | inactive | inactive | inactive | inactive | inactive | inactive | inactive | inactive | inactive | inactive | inactive | inactive | – | – |
| Cc1cc(C2CC2)nc(Nc2ccccc2)n1 | inactive | inactive | inactive | inactive | – | – | inactive | inactive | inactive | – | inactive | inactive | inactive | inactive | inactive | inactive | inactive | inactive | – | – |
| CC1=C2C[C@H]3[C@@H](CC=C4C[C@@H](O)CC[C@@]43C)[C@@H]2CC[C@]12O[C@@H]1C[C@H](C)CN[C@H]1[C@H]2C | inactive | inactive | inactive | inactive | – | – | – | inactive | inactive | inactive | inactive | inactive | inactive | inactive | inactive | inactive | inactive | inactive | inactive | – |
| CCCCON=O | inactive | inactive | inactive | inactive | inactive | – | – | – | inactive | inactive | inactive | inactive | inactive | inactive | inactive | inactive | inactive | inactive | inactive | inactive |
| CC(Cc1ccc2c(c1)OCO2)NO (stereo not drawn) | inactive | inactive | – | inactive | inactive | – | inactive | – | inactive | inactive | inactive | inactive | inactive | inactive | inactive | inactive | inactive | inactive | inactive | – |
| O=C1C2(Cl)C3(Cl)C4(Cl)C(Cl)(Cl)C5(Cl)C3(Cl)C1(Cl)C5(Cl)C24Cl (stereo not drawn) | 60.1 µM (active) | inactive | 37.9 µM (active) | – | 1.9 µM (active) | 536 nM (active) and 585 nM (active) | – | inactive | inactive | inactive | inactive | inactive | inactive | inactive | inactive | inactive | inactive | inactive | – | – |
| CN1[C@@H]2CC[C@H]1CC(O)C2 (stereo partly drawn) | inactive | inactive | – | inactive | inactive | inactive | inactive | inactive | inactive | inactive | inactive | inactive | inactive | inactive | inactive | inactive | – | inactive | – | – |
| CCN(CC)CCN1C(=O)CN=C(c2ccccc2F)c2cc(Cl)ccc21 | inactive | inactive | inactive | – | inactive | – | inactive | – | inactive | inactive | inactive | inactive | inactive | inactive | inactive | inactive | inactive | inactive | inactive | inactive |
